Experimental data reported in PubChem BioAssay (NCI).
Compounds without any hit were thinned out: in the full panel of roughly 79,000, 15% have a hit. The source made the active and inactive calls. Rule as the data show it: active = growth inhibition above about 70%; inactive = the rest.

Experiments:
[1] = NCI Yeast Anticancer Drug Screen. Data for the rad50 strain (AID 155);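 also: 0% = growth of vehicle-only cultures of the same strain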; details: S. cerevisiae rad50 strain growth inhibition, hits give high values
Outline: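 DNA repair mutant yeast, compound exposure, growth read-out; inhibition is taken relative to vehicle.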

[2] = NCI Yeast Anticancer Drug Screen. Data for the mec2-1 strain (AID 157); details: S. cerevisiae mec2-1 strain, hits give high values
Outline: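 Mutant yeast (mec2-1) grown with compound; growth inhibition relative to vehicle control reported.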

[3] = NCI Yeast Anticancer Drug Screen. Data for the sgs1 mgt1 strain (AID 161);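 also: 0% = growth of cultures given vehicle only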; details: S. cerevisiae sgs1 mgt1 strain, hits give high values
Outline: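 Growth of a repair-deficient yeast mutant was monitored after compound treatment and expressed as inhibition relative to vehicle-treated cultures.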

[4] = NCI Yeast Anticancer Drug Screen. Data for the cln2 rad14 strain (AID 165);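 also: 0% = growth equal to vehicle treated cultures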; details: S. cerevisiae cln2 rad14 strain, hits give high values
Outline: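 Readout is yeast growth inhibition versus vehicle-treated controls, using a strain with cln2 and rad14 alterations exposed to compound.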

[5] = NCI Yeast Anticancer Drug Screen. Data for the bub3 strain (AID 167); details: S. cerevisiae bub3 mutant strain, hits give high values
Outline: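 In this screen, a yeast mutant lacking normal mitotic checkpoint function is challenged with compound. Relative growth versus vehicle gives the inhibition value.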

[6] = NCI Yeast Anticancer Drug Screen. Data for the mlh1 rad18 strain (AID 175); details: S. cerevisiae mlh1 rad18 strain growth inhibition, hits give high values
Outline: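 Genetically defined yeast (DNA repair-deficient) exposed to compounds; growth inhibition determined relative to vehicle.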

[7] = at 5.0 µM (retest, dose inferred, filed as 0.5)
[8] = at 50.0 µM (retest, dose inferred, filed as 5.0)

Measured: growth inhibition

Nc1ccc(-c2ccc(N)cc2S(=O)(=O)O)c(S(=O)(=O)O)c1
inactive: [1]; [7] 2% | [1]; [8] 0% | [1]; at 50.0 µM -27.6% | [2]; [7] 0% | [2]; [8] -5% | [2]; at 50.0 µM -14.2% | [3]; [7] -1% | [3]; [8] -1% | [3]; at 50.0 µM -5.9% | [4]; [7] -2% | [4]; [8] -5% | [4]; at 50.0 µM 23.4% | [5]; [7] 2% | [5]; [8] 7% | [5]; at 50.0 µM 1.8% | [6]; [7] -7% | [6]; [8] -4% | [6]; at 50.0 µM -38.7%

O=C(O)CNc1ccc2c(c1)Cc1cc(Br)ccc1-2
active: [1]; [8] 88% | [1]; at 50.0 µM 97.2% | [2]; [8] 87% | [2]; at 50.0 µM 96.2% | [3]; [8] 98% | [3]; at 50.0 µM 97.9% | [4]; at 50.0 µM 88.9% | [5]; [8] 85% | [5]; at 50.0 µM 96.5% | [6]; [8] 96% | [6]; at 50.0 µM 97.7%
inactive: [1]; [7] 19% | [2]; [7] -1% | [3]; [7] 55% | [4]; [7] -3% | [4]; [8] 59% | [5]; [7] -1% | [6]; [7] 45%

COc1ccc2c(c1)OC(OC)(c1ccccc1)C(O)(OC)C2=O (configuration not stated)
inactive: [1]; [7] 1% | [1]; [8] 21% | [1]; at 50.0 µM 40.7% | [2]; [7] -7% | [2]; [8] 22% | [2]; at 50.0 µM 31.8% | [3]; [7] 3% | [3]; [8] 35% | [3]; at 50.0 µM 59% | [4]; [7] -9% | [4]; [8] 15% | [4]; at 50.0 µM 7.25% | [5]; [7] -1% | [5]; [8] 17% | [5]; at 50.0 µM 20.4% | [6]; [7] -4% | [6]; [8] 33% | [6]; at 50.0 µM 44.4%

Oc1ccc(C2(c3ccc(O)c(Cl)c3)CC3CCC2C3)cc1Cl (configuration not stated)
active: [1]; [7] 98% | [1]; [8] 98% | [1]; at 50.0 µM 98% | [2]; [7] 99% | [2]; [8] 99% | [2]; at 50.0 µM 99.2% | [3]; [7] 99% | [3]; [8] 98% | [3]; at 50.0 µM 99.3% | [4]; [7] 99% | [4]; [8] 98% | [4]; at 50.0 µM 99% | [5]; [7] 99% | [5]; [8] 98% | [5]; at 50.0 µM 98.8% | [6]; [7] 99% | [6]; [8] 97% | [6]; at 50.0 µM 98.7%

O=C(Nc1ccc(Cl)cc1)NS(=O)(=O)c1ccc2c(c1)CCC2
inactive: [1]; [7] -18% | [1]; [8] 35% | [1]; at 50.0 µM 59.2% | [2]; [7] -40% | [2]; [8] 16% | [2]; at 50.0 µM 39.4% | [3]; [7] -30% | [3]; [8] 57% | [3]; at 50.0 µM 69.8% | [4]; [7] -23% | [4]; [8] 38% | [4]; at 50.0 µM 59% | [5]; [7] -14% | [5]; [8] 62% | [5]; at 50.0 µM 30.4% | [6]; [7] -47% | [6]; [8] 27% | [6]; at 50.0 µM 45.6%

CCCCCCCCCCCC(=O)OCCN(CCOC(=O)CCCCCCCCCCC)C(=O)COC(=O)CCCCCCCCCCC
active: [1]; at 50.0 µM 99.4% | [2]; [8] 94% | [2]; at 50.0 µM 99.7% | [3]; [8] 92% | [3]; at 50.0 µM 99.8% | [4]; [8] 81% | [4]; at 50.0 µM 99.3% | [6]; [8] 86% | [6]; at 50.0 µM 99.3%
inactive: [1]; [7] -4% | [1]; [8] 39% | [2]; [7] 1% | [3]; [7] 3% | [4]; [7] -2% | [5]; [7] -2% | [5]; [8] 60% | [5]; at 50.0 µM 60.4% | [6]; [7] 1%

CC(=O)C1CCC2C3CC(F)C4(O)CC(O)CCC4(C)C3CCC12C (configuration not stated)
active: [1]; [8] 98% | [2]; [8] 99% | [3]; [8] 95% | [5]; at 50.0 µM 85.7% | [6]; [8] 99%
inactive: [1]; [7] -120% | [1]; at 50.0 µM 4.1% | [2]; [7] -3% | [2]; at 50.0 µM -1% | [3]; [7] -1% | [3]; at 50.0 µM 62% | [4]; [7] -6% | [4]; [8] 58% | [4]; at 50.0 µM -9.95% | [5]; [7] -4% | [5]; [8] 33% | [6]; [7] -20% | [6]; at 50.0 µM 32.4%

CC[N+]1(C)CCC(O)(c2ccc(Cl)c(Cl)c2)C(C(=O)c2ccc(Cl)c(Cl)c2)C1 (configuration not stated)
inactive: [1]; [7] 15% | [2]; [7] 4% | [3]; [7] 11% | [4]; [7] 6% | [5]; [7] 13% | [6]; [7] 7%
active: [1]; [8] 99% | [1]; at 50.0 µM 99.4% | [2]; [8] 100% | [2]; at 50.0 µM 99.6% | [3]; [8] 99% | [3]; at 50.0 µM 99% | [4]; [8] 99% | [4]; at 50.0 µM 99.5% | [5]; [8] 100% | [5]; at 50.0 µM 98.8% | [6]; [8] 100% | [6]; at 50.0 µM 99.6%

CN(CCO)CCn1cnc2c1c(=O)n(C)c(=O)n2C
inactive: [1]; [7] -7% | [1]; [8] 5% | [1]; at 50.0 µM -36.7% | [2]; [7] -8% | [2]; [8] 9% | [2]; at 50.0 µM -13.9% | [3]; [7] 7% | [3]; [8] -2% | [3]; at 50.0 µM 1.65% | [4]; [7] -15% | [4]; [8] -12% | [4]; at 50.0 µM -21.8% | [5]; [7] -4% | [5]; [8] 9% | [5]; at 50.0 µM -7.15% | [6]; [7] -11% | [6]; [8] -1% | [6]; at 50.0 µM -5.9%
